Reference: PubChem BioAssay (Tox21)
Records with an inconclusive call do not appear. Active and inactive are the calls of the source. Unless noted, calls follow the shape of the dose curve; as a rule, active = well fitted curve in the direction sought with a large enough effect in the repeat runs; inconclusive = weak or mixed curves; inactive = no such curve, though single readings can be large; an effect the other way counts as inactive or inconclusive.

Assays:
[1] = qHTS assay to identify small molecule agonists of the RXR signaling pathway - cell viability counter screen (AID 1159529); also: nearly all actives have a fitted effect of over 50% in size; also: potency is read from the fitted curve at half-maximal effect
Summary of the method: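 Same-well viability check after the LiveBLAzer FRET read: CellTiter-Glo added, luminescence measured after 30 min at room temperature. Reporter HEK 293T cells had been treated with compounds for 16 hr following a 5 hr preincubation.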

[2] = qHTS assay to identify small molecule antagonists of the retinoid acid receptor (RAR) signaling pathway - cell viability counter screen (AID 1159551); also: nearly all actives have a fitted effect of over 35% in size; also: potency is read from the fitted curve at half-maximal effect
Summary of the method: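 Cells (C3RL4) are plated, incubated overnight, dosed with compound in DMSO, then given retinol at 1 uM final. After 6 h at 37 C, CellTiter-Glo is added and luminescence read following 30 min at room temperature.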

[3] = biological target: Nuclear receptor subfamily 1 group I member 3 (Homo sapiens) (UniProt Q14994); assay: qHTS assay to identify small molecule agonists of the constitutive androstane receptor (CAR) signaling pathway (AID 1224839); also: nearly all actives have a fitted effect of over 15% in size; also: potency is read from the fitted curve at half-maximal effect
Sequence of Nuclear receptor subfamily 1 group I member 3 (Homo sapiens) (Q14994 whole entry, looked up): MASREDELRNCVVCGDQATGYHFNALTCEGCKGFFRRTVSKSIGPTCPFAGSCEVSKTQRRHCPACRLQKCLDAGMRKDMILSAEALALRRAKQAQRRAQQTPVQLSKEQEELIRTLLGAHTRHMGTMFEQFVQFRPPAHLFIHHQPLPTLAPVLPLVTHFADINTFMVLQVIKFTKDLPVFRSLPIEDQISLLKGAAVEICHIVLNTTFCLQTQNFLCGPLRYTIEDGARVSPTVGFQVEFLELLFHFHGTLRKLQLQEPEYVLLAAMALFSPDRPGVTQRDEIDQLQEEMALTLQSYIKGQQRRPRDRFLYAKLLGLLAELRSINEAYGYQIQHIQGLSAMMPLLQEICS
Summary of the method: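 In this screen, CAR-driven CYP2B6 promoter activity is measured by luminescence in HepG2-CYP2B6-hCAR cells after 24 h with test compounds and 0.75 uM PK11195 (final concentration).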

[4] = qHTS assay to identify small molecule agonists of the hypoxia (HIF-1) signaling pathway - cell viability counter screen (AID 1224844; calls by dose curve; also: nearly all actives have a fitted effect of over 50% in size; also: potency is read from the fitted curve at half-maximal effect)
Summary of the method: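 Cytotoxicity was measured in parallel with the HRE-driven beta-lactamase readout: after 17 hrs of compound exposure at 37C, HRE-bla ME-180 cells received CellTiter-Glo and luminescence was recorded 30 min later.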

[5] = qHTS RealTime-Glo MT Cell Viability Assay in HEK293 cells - 16 hour (AID 1224872); also: nearly all actives have a fitted effect of over 50% in size; also: potency is read from the fitted curve at half-maximal effect
Summary of the method: (§1)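 Nonlytic real-time viability readout: viable cells convert prosubstrate to NanoLuc substrate, giving luminescence proportional to live cell number. HEK293, 600 cells/well, compound added after 5 h, continuous culture at 37 C.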

[6] = qHTS RealTime-Glo MT Cell Viability Assay in HepG2 cells - 8 hour (AID 1224873); also: nearly all actives have a fitted effect of over 55% in size; also: potency is read from the fitted curve at half-maximal effect
Summary of the method: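 HepG2 cells (600/well) mixed with RealTime-Glo MT reagent, settled 5 h at 37 C/5% CO2 before compound addition. Nonlytic NanoLuc luminescence from viable-cell prosubstrate reduction read repeatedly during 40 h treatment at 37 C.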

[7] = A CellTox Green Cytotoxicity Assay to monitor cytotoxicity in HEK293 cells - 32 hour (AID 1224881); also: nearly all actives have a fitted effect of over 40% in size; also: potency is read from the fitted curve at half-maximal effect
Summary of the method: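 Cells (HEK293, 600/well) and dye reagent are dispensed together. After 5 h at 37 C, 23 nL compound is pinned in. Plates stay at 37 C for 40 h with fluorescence read at 0h, 8h, 16h, 24h, 32h and 40h.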

[8] = qHTS RealTime-Glo MT Cell Viability Assay in HEK293 cells - 24 hour (AID 1224886); also: nearly all actives have a fitted effect of over 50% in size; also: potency is read from the fitted curve at half-maximal effect
Summary of the method: as §1

[9] = qHTS assay to identify small molecule agonists of the androgen receptor (AR) signaling pathway in the presence of an antagonist - cell viability counter screen (AID 1259379); also: nearly all actives have a fitted effect of over 25% in size; also: potency is read from the fitted curve at half-maximal effect
Summary of the method: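 Cytotoxicity is assessed by CellTiter-Fluor in MDA-kb2 cells carrying an MMTV-driven luciferase reporter. Cells receive 3.0uM nilutamide plus compounds at 15 concentrations and incubate 16 hr at 37C without CO2 before fluorescence reading.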

[10] = Caspase-3/7 induction in CHO-K1 cells by small molecules, qHTS cell viability counter screen (AID 1346979); also: potency is read from the fitted curve at half-maximal effect; nearly all actives have a fitted effect of over 35% in size
Summary of the method: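 Multiplexed with Caspase-Glo 3/7 in CHO-K1 cells, this counter screen added CellTiter-Fluor after 16hr of compound exposure and recorded fluorescence 1hr later.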

[11] = biological target: Nuclear receptor subfamily 1 group I member 2 (Homo sapiens) (UniProt O75469); assay: Human pregnane X receptor (PXR) small molecule agonists, qHTS assay (AID 1346982); also: nearly all actives have a fitted effect of over 35% in size; also: potency is read from the fitted curve at half-maximal effect
Sequence of Nuclear receptor subfamily 1 group I member 2 (Homo sapiens) (O75469 whole entry, looked up): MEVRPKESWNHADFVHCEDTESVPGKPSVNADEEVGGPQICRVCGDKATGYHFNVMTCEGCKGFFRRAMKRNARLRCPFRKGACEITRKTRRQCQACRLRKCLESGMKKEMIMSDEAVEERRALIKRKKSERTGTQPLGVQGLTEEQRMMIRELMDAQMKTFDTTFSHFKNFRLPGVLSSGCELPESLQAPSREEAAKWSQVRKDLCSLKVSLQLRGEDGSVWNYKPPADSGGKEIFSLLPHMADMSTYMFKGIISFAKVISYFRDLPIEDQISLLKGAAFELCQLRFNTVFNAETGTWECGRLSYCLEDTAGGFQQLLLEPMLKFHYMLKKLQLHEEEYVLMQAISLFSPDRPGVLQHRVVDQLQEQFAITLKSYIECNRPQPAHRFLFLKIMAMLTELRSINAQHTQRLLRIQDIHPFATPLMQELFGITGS
Summary of the method: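 Cells: HepG2 stably carrying PXR-Luc. Medium held 5% charcoal-stripped FBS. Compounds in DMSO added after 5 hr plating, incubated 24 hr, then luminescence quantified with ONE-Glo.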

[12] = biological target: Cytochrome P450 3A4 (Homo sapiens) (UniProt P08684); assay: Cytochrome P450 Family 3 Subfamily A Member 4 (CYP3A4) small molecule antagonists: luciferase reporter qHTS assay (AID 1671201); also: nearly all actives have a fitted effect of over 50% in size; also: potency is read from the fitted curve at half-maximal effect
Sequence of Cytochrome P450 3A4 (Homo sapiens) (P08684 whole entry, looked up): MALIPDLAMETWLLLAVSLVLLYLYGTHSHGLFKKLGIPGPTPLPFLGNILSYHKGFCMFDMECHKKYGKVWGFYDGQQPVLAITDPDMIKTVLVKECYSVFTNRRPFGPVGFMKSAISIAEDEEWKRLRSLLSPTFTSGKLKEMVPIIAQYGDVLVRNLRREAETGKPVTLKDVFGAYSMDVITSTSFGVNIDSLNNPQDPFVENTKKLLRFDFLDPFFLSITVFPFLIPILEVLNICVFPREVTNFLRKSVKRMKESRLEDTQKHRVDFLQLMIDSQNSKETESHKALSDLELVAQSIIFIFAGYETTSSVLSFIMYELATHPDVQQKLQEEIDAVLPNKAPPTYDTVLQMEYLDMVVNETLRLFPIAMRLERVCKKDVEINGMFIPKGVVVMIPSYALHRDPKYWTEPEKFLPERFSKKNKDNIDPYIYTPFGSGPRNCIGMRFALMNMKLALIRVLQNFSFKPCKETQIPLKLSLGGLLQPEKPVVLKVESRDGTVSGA
Summary of the method: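 Room-temperature assay throughout: 10 min compound–enzyme/substrate preincubation, 1 h reaction after NADPH regeneration solution, 20 min detection. Luciferin formed from proluciferin substrate is quantified by luminescence.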

[13] = biological target: Aryl hydrocarbon receptor (Homo sapiens) (UniProt P35869); assay: qHTS assay to identify small molecule that activate the aryl hydrocarbon receptor (AhR) signaling pathway (AID 743085);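 also: HG2L7.5c1 human HepG2 liver cells with stably integrated DRE-driven firefly reporter; series mostly up to about 70 µM; % is scaled to controls: 0 for no effect and ±100 for the full control effect; nearly all actives have a fitted effect of over 15% in size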
Sequence of Aryl hydrocarbon receptor (Homo sapiens) (P35869 whole entry, looked up): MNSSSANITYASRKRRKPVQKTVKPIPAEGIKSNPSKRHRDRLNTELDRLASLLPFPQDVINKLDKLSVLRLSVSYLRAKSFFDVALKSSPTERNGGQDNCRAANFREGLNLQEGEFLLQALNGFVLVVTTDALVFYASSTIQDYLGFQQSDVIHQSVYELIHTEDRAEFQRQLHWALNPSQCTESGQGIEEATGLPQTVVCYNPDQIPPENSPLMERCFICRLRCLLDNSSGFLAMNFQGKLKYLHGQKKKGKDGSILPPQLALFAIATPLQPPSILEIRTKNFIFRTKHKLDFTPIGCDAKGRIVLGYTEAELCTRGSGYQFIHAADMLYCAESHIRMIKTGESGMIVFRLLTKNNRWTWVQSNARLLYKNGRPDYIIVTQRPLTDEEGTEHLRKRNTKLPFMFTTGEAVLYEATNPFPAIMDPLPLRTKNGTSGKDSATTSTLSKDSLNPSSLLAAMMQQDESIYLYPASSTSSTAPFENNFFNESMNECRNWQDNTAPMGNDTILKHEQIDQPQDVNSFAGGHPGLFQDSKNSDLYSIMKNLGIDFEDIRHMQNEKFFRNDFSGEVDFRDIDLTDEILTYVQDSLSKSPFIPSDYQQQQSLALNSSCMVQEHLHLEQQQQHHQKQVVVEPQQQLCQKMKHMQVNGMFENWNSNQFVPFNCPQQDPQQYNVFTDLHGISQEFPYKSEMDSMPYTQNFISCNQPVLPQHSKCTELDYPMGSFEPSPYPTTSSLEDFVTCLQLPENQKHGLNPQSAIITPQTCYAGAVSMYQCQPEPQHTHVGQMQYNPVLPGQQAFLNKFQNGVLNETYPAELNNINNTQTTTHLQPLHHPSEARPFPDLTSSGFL
Summary of the method: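 24 h compound exposure, 37C, HepG2-derived HG2L7.5c1 cells with DRE-responsive luciferase. Readouts: fluorescence viability, then luminescence at room temperature after 30 min.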

[14] = qHTS assay to test for compound auto fluorescence at 590 nm (red) in HepG2 cells (AID 720674); also: % is scaled to controls: 0 for no effect and ±100 for the full control effect
Summary of the method: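 HepG2 cells, 2,000 per well in MEM with 10% FBS, attached overnight at 37 C, then got 23 nL compound or DMSO. After 1 hr at 37 C, 5% CO2, red fluorescence was read at 540/590 nm against Rose Bengal sodium as reference.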

[15] = qHTS assay to test for compound auto fluorescence at 460 nm (blue) in HEK293 cells (AID 720678); also: % is scaled to controls: 0 for no effect and ±100 for the full control effect
Summary of the method: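 Blue read-out at excitation 405 nm and emission 460 nm follows overnight compound exposure of HEK293 cells at 37C in 5% CO2. Activity is given as auto fluorescence equivalency to triamterene.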

[16] = qHTS assay to test for compound auto fluorescence at 535 nm (green) in HEK293 cell free culture (AID 720682); also: % is scaled to controls: 0 for no effect and ±100 for the full control effect
Summary of the method: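 Measurement is a direct plate read of green fluorescence (485 nm in, 535 nm out) after compound addition to serum-supplemented DMEM lacking cells, with fluorescein used to express intensities.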

[17] = qHTS assay to test for compound auto fluorescence at 460 nm (blue) in HepG2 cells (AID 720687); also: % is scaled to controls: 0 for no effect and ±100 for the full control effect
Summary of the method: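 HepG2 cells in MEM with 10% FBS, attached overnight at 37 C, were exposed to compound or DMSO for 1 hr at 37 C, 5% CO2. Blue fluorescence was read at 405/460 nm, with triamterene as reference fluorophore.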

[18] = qHTS assay for identifying genotoxic compounds that show differential cytotoxicity against isogenic chicken DT40 cell lines with known DNA damage response pathways - Rad54/Ku70 mutant cell line (AID 743015); also: nearly all actives have a fitted effect of over 60% in size; also: potency is read from the fitted curve at half-maximal effect
[19] = qHTS assay to identify small molecule antagonists of the estrogen receptor beta (ER-beta) signaling pathway - cell viability counter screen (AID 1259382); also: nearly all actives have a fitted effect of over 55% in size; also: potency is read from the fitted curve at half-maximal effect
Summary of the method: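 Cytotoxicity counter screen multiplexed with the beta-lactamase antagonist assay: GripTite HEK293T ER-beta-bla cells were treated 16 hr with test chemicals in the presence of 1nM 17-beta-estradiol, and viability was measured by CellTiter-Glo.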

[20] = biological target: Thyrotropin-releasing hormone receptor (Homo sapiens) (UniProt P34981); assay: qHTS assay to identify small molecule agonists of the thyrotropin-releasing hormone receptor (TRHR) signaling pathway (AID 1346891; calls by dose curve)
Sequence of Thyrotropin-releasing hormone receptor (Homo sapiens) (P34981 whole entry, looked up): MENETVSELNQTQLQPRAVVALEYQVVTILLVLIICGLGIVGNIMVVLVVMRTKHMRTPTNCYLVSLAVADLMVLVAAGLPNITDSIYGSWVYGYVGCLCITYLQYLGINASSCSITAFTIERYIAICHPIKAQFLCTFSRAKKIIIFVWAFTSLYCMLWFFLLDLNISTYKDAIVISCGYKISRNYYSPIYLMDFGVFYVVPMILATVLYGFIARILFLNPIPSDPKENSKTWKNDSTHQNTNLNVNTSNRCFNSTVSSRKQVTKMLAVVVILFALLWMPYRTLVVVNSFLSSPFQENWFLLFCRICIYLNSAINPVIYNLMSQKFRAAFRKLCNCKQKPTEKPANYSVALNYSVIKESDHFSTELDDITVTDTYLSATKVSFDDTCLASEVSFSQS
Summary of the method: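 Overnight-plated (18 h, 37 °C, 5% CO2) TRHR-Hek293 cells; 2 h calcium dye at 37 °C; compound in DMSO; 3-min kinetic fluorescence read.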

O=S(=O)(C(Cl)(Cl)Cl)C(Cl)(Cl)Cl
inactive: Potency [3] | Potency [11]
active: Potency [1] 21.9 µM | Potency [2] 61.1 µM | Potency [4] 12.3 µM | Potency [5] 12.3 µM | Potency [6] 38.9 µM | Potency [7] 19.5 µM | Potency [8] 11 µM | Potency [9] 61.1 µM | Potency [10] 8.63 µM | Potency [12] 2 µM

CCc1cccc(CC)c1N
inactive: Potency [13] | Potency [3]

Nc1ccc([N+](=O)[O-])cc1
inactive: outcome [14] | Potency [15] | Potency [16] | Potency [17] | Potency [6]
active: Potency [18] 14.1 µM | Potency [5] 21.9 µM | Potency [7] 38.9 µM | Potency [8] 24.5 µM | Potency [9] 30.6 µM | Potency [10] 43.3 µM | Potency [11] 61.1 µM

CO/C=C(/C(=O)OC)c1ccccc1Oc1cc(Oc2ccccc2C#N)ncn1
active: Potency [18] 0.312 µM | Potency [1] 41.5 µM | Potency [2] 32.7 µM | Potency [9] 23.1 µM | Potency [19] 54 µM | Potency [10] 1.05 µM | Potency [11] 0.686 µM
inactive: outcome [14] | Potency [15] | Potency [16] | Potency [17] | outcome [20] | Potency [12]

Cc1ccc2nc3sc(=O)sc3nc2c1
active: Potency [4] 7.37 µM | Potency [10] 5.8 µM
inactive: activity change, negative = cytotoxicity [1] -5.08% [at 15.8 µM] | activity change, negative = cytotoxicity [2] 1.22% [at 19 µM] | activation [3] 7.43% [at 19 µM] | activity change, negative = cytotoxicity [5] 3.61% [at 15.8 µM] | viability change, negative = cytotoxic [6] 3.11% [at 15.8 µM] | cytotoxicity increase [7] -11.5% [at 15.8 µM] | activity change, negative = cytotoxicity [8] 3.52% [at 15.8 µM] | activity change, negative = cytotoxicity [9] -12.9% [at 19 µM] | activity change, negative = cytotoxicity [19] -3.52% [at 19 µM] | activation [20] -0.107% [at 11.8 µM] | activation [11] 20.6% [at 19 µM] | activity change, negative = inhibition [12] 0.418% [at 23.6 µM]

O=C1C(I)=CC(=C(c2cc(I)c(O)c(I)c2)c2ccccc2C(=O)O)C=C1I
active: Potency [11] 11.9 µM
inactive: outcome [14] | Potency [15] | Potency [16] | Potency [17] | Potency [18] | Potency [13] | Potency [1] | Potency [2] | Potency [3] | Potency [5] | Potency [6] | Potency [7] | Potency [8] | Potency [9] | Potency [12]

Cc1nnc2n1-c1sc(CCc3ccc(CC(C)C)cc3)cc1C(c1ccccc1Cl)=NC2C (centres undefined)
inactive: outcome [14] | Potency [15] | Potency [16] | Potency [17] | Potency [13] | outcome [20]
active: Potency [18] 13.3 µM | Potency [1] 23.9 µM | Potency [4] 19 µM | Potency [5] 19 µM | Potency [8] 10.7 µM | Potency [19] 33.5 µM | Potency [10] 29.8 µM | Potency [11] 4.22 µM

Cc1cc(C(C)(C)c2ccc(O)c(C)c2)ccc1O
active: Potency [3] 29.2 µM | Potency [5] 20.8 µM | Potency [8] 20.8 µM | Potency [10] 41.2 µM | Potency [11] 58.2 µM | Potency [12] 1.91 µM
inactive: outcome [14] | Potency [15] | Potency [16] | Potency [17] | Potency [13] | Potency [2] | Potency [4] | Potency [6] | Potency [19] | outcome [20]
